Source: PubChem BioAssay (EPA / NIEHS)
Records with an inconclusive call do not appear. The source made the active and inactive calls. The calls were made as follows, unless noted: active = hit-call score of the fitted dose curve at least 0.9, where 1 is the maximum; inconclusive = response in the unintended direction; inactive = score below 0.9.

Tests used:
[1] = ATG_GLI_CIS: Attagene CIS-FACTORIAL HepG2 Assay for human Zinc Finger Protein GLI1 (AID 2282945; active = hit-call score of the fitted dose curve at least 0.9, where 1 is the maximum; inactive = score below 0.9); conditions: HepG2, Attagene cis-factorial reporter mRNA, GLI element; actives raise or lower the signal
Summary of the method: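 Transiently transfected HepG2 cells report endogenous transcription factor activity via cis-element-driven reporter units. After 24 h compound exposure, reporter mRNA was measured by RT-PCR with capillary electrophoresis; bidirectional fitting against DMSO baseline.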

[2] = ATG_GRE_CIS: Attagene CIS-FACTORIAL HepG2 Assay for human Glucocorticoid Response Elements (GRE) (AID 2282947; active = hit-call score of the fitted dose curve at least 0.9, where 1 is the maximum; inactive = score below 0.9); conditions: HepG2 GRE cis-reporter, Attagene multiplex mRNA; actives raise or lower the signal
Summary of the method: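 Transiently transfected HepG2 cells carrying GRE cis-reporter units (endogenous TF activity) dosed 24 h; reporter mRNA quantified by RT-PCR, 6-FAM labelling, HpaI digestion and capillary electrophoresis. Bidirectional fit versus DMSO baseline.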

[3] = ATG_PBREM_CIS: Attagene CIS-FACTORIAL HepG2 Assay for human Phenobarbital-responsive Enhancer Module (PBREM) (AID 2282955; active = hit-call score of the fitted dose curve at least 0.9, where 1 is the maximum; inactive = score below 0.9); conditions: HepG2 PBREM cis-reporter, Attagene multiplexed transcription; actives raise or lower the signal
Summary of the method: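 Multiplexed cis-reporter readout in human hepatoma HepG2 cells; PBREM-regulated transcript quantified after 24 h exposure by fluorescent RT-PCR fragment analysis. Signal changes up or down fitted relative to DMSO.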

[4] = molecular target: X-box-binding protein 1 (Homo sapiens) (UniProt P17861); assay: ATG_Xbp1_CIS: Attagene CIS-FACTORIAL HepG2 Assay for human X-box Binding Protein 1 (XBP1) (AID 2282972; active = hit-call score of the fitted dose curve at least 0.9, where 1 is the maximum; inactive = score below 0.9); conditions: HepG2 XBP1 cis-element reporter, Attagene multiplex; actives raise or lower the signal
Summary of the method: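 HepG2 cells transiently transfected with cis-regulated multiple reporter transcription units; endogenous transcription factor activity measured 24 hours after chemical dosing. Reporter mRNA quantified by RT-PCR, 6-FAM primer extension, HpaI digestion and capillary electrophoresis; bidirectional fitting versus DMSO.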

[5] = molecular target: Hepatocyte nuclear factor 4-alpha (Homo sapiens) (UniProt P41235); assay: ATG_HNF4a_TRANS: Attagene TRANS-FACTORIAL HepG2 Assay for human Hepatocyte Nuclear Factor 4 alpha (HNF4a) (AID 2282982); conditions: HepG2 HNF4a transactivation reporter, mRNA readout
Summary of the method: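 HepG2 cells transiently transfected with HNF4a-Gal4 chimera and GAL4-UAS reporter units, dosed for 24 h. Reporter mRNA measured by RT-PCR, fluorescent primer extension and capillary electrophoresis; gain-of-signal fitted relative to DMSO.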

[6] = ATG_M_32_TRANS: Attagene TRANS-FACTORIAL HepG2 Assay for M32 Transcription Factor (Internal Marker) (AID 2282984); conditions: HepG2 Attagene TRANS M32 internal marker reporter
Summary of the method: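 HepG2 cells transiently transfected with GAL4-UAS reporter units, dosed for 24 hours. Reporter mRNA quantified by RT-PCR, 6-FAM labelling, HpaI digestion and capillary electrophoresis; internal-marker signal fitted upward relative to DMSO.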

[7] = molecular target: Transcriptional activator Myb (Homo sapiens) (UniProt P10242); assay: ATG_Myb_CIS: Attagene CIS-FACTORIAL HepG2 Assay for human Myeloblastosis (Myb) Proto-Oncogene Transcription Factor (AID 2282986; active = hit-call score of the fitted dose curve at least 0.9, where 1 is the maximum; inactive = score below 0.9); conditions: HepG2 Attagene CIS-FACTORIAL Myb reporter transcription; actives raise or lower the signal
Summary of the method: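 Using HepG2 liver cells bearing transiently transfected cis-promoter reporter constructs, the assay measures induction or loss of reporter mRNA after 24 hours of dosing. Detection used fluorescently labeled RT-PCR products separated by capillary electrophoresis.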

[8] = ATG_Oct_MLP_CIS: Attagene CIS-FACTORIAL HepG2 Assay for human Octamer-Binding Transcription Factor (Oct) (AID 2282993; active = hit-call score of the fitted dose curve at least 0.9, where 1 is the maximum; inactive = score below 0.9); conditions: HepG2 Attagene cis-factorial Oct reporter, mRNA; actives raise or lower the signal
Summary of the method: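 After 24 h compound exposure, transfected HepG2 cells were lysed for total RNA; reporter-specific cDNA was PCR-amplified, fluorescently labelled and sized by capillary electrophoresis. Bidirectional curve fitting used DMSO as baseline.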

[9] = molecular target: human Retinoid X Receptor beta (RXRb), RXRB (gene 6257) (UniProt P28702); assay: ATG_RXRb_TRANS: Attagene TRANS-FACTORIAL HepG2 Assay for human Retinoid X Receptor beta (RXRb) (AID 2283013)
Summary of the method: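 Transfect HepG2 with GAL4-UAS multi-reporter constructs (chimeric NR-Gal4, TRANS format); dose compound 24 h; isolate RNA, RT-PCR, FAM primer extension, HpaI digest; quantify by capillary electrophoresis; positive direction vs DMSO.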

[10] = molecular target: Cellular tumor antigen p53 (Homo sapiens) (UniProt P04637); assay: TOX21_p53_BLA_p2_ratio: Tox21 HCT-116 p53 Agonism Beta-lactamase Assay, Ratio, Phase 2 (AID 2283592)
Summary of the method: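 HCT116 p53-bla; 4000 cells/well; 5 h pre-incubation; cpd in DMSO, 217-fold dilution; 16 h 37C/5% CO2; CCF4-AM 2 h RT; Ex 405, Em 460/530 ratio; DMSO = baseline; positive fitting direction.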

[11] = molecular target: Cellular tumor antigen p53 (Homo sapiens) (UniProt P04637); assay: TOX21_p53_BLA_p3_ratio: Tox21 HCT-116 p53 Agonism Beta-lactamase Assay, Ratio, Phase 3 (AID 2283596)
Summary of the method: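 HCT116 p53-bla cells (4000/well) given compound in DMSO (217-fold dilution) after 5 h, incubated 16 h at 37C. CCF4-AM substrate 2 h at room temperature; 460/530 nm emission ratio, gain fitted against DMSO.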

[12] = molecular target: Cellular tumor antigen p53 (Homo sapiens) (UniProt P04637); assay: TOX21_p53_BLA_p5_ratio: Tox21 HCT-116 p53 Agonism Beta-lactamase Assay, Ratio, Phase 5 (AID 2283599)
Summary of the method: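 HCT-116 p53-bla cells (4000/well) plated 5 h, dosed with compound (217-fold DMSO dilution) for 16 h at 37 C; CCF4-AM substrate 2 h at room temperature. Activity is the 460/530 nm emission ratio (405 nm excitation), fitted in gain-of-signal direction versus DMSO.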

[13] = TOX21_p53_BLA_p5_viability: Viability Assessment in the Tox21 HCT-116 p53 Agonism Beta-lactamase Assay, Phase 5 (AID 2283600)
Summary of the method: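 4000 cells/well; 5 h pre-incubation; DMSO compounds pin-transferred, 217-fold dilution; 16 h, 37C/5% CO2; CCF4-AM 2 h RT; CellTiter-Glo 30 min RT; luminescence.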

[14] = molecular target: Cellular tumor antigen p53 (Homo sapiens) (UniProt P04637); assay: TOX21_p53_BLA_p4_ratio: Tox21 HCT-116 p53 Agonism Beta-lactamase Assay, Ratio, Phase 4 (AID 2283601)
Summary of the method: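 HCT-116 p53 beta-lactamase reporter cells (4000/well) preincubated 5 h, then compound (217-fold dilution of DMSO stock) for 16 h at 37C. CCF4-AM substrate added 2 h at room temperature; 460/530 nm emission ratio fitted upward versus DMSO.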

[15] = molecular target: Retinoic acid receptor alpha (Homo sapiens) (UniProt P10276); assay: ATG_DR5_RAR_CIS: Attagene CIS-FACTORIAL HepG2 Assay for human Retinoic Acid Receptor Alpha (RARE), DR5 submotif (AID 2282934; active = hit-call score of the fitted dose curve at least 0.9, where 1 is the maximum; inactive = score below 0.9;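 as to AC50: reporter responds to endogenous RAR alpha beta and gamma in HepG2 not RARA alone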); conditions: HepG2 Attagene cis-factorial RARE DR5 reporter, mRNA; actives raise or lower the signal
Summary of the method: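 HepG2 cells transiently transfected with multiplexed reporter units; DR5 cis-element drives reporter through endogenous transcription factors. After 24 h dosing, reporter mRNA quantified by RT-PCR, fluorescent labeling, HpaI digestion and capillary electrophoresis; bidirectional fitting versus DMSO.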

[16] = ATG_TCF_b_cat_CIS: Attagene CIS-FACTORIAL HepG2 Assay for human T-Cell-Factor with beta-catenin (TCF/b-cat) (AID 2282965; active = hit-call score of the fitted dose curve at least 0.9, where 1 is the maximum; inactive = score below 0.9); conditions: HepG2 TCF/beta-catenin cis-reporter transcription, actives raise or lower the signal
Summary of the method: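 HepG2 cells transiently transfected with cis-promoter-driven multiplexed reporter units; reporter mRNA measured 24 h after dosing by RT-PCR, FAM labelling, HpaI digestion and capillary electrophoresis. Bidirectional fitting relative to DMSO baseline.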

[17] = ATG_GAL4_TRANS: Attagene TRANS-FACTORIAL HepG2 Assay for GAL4 (Internal Marker) (AID 2282976); conditions: HepG2 Attagene TRANS GAL4 internal marker reporter
Summary of the method: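 First, HepG2 cells were transfected with reporter units under GAL4-UAS control. Next, they were treated with chemical for 24 h. Finally, RNA was reverse-transcribed, PCR-amplified, FAM-labelled and resolved by capillary electrophoresis, with induction scored against DMSO.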

[18] = ATG_NF_kB_CIS: Attagene CIS-FACTORIAL HepG2 Assay for human Nuclear Factor Kappa B (NF-kB) (AID 2282991; active = hit-call score of the fitted dose curve at least 0.9, where 1 is the maximum; inactive = score below 0.9); conditions: HepG2 Attagene cis-factorial NF-kB reporter mRNA; actives raise or lower the signal
Summary of the method: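 DMSO served as negative control and baseline for bidirectional curve fitting. Transiently transfected HepG2 cells were dosed for 24 h, then reporter transcripts were measured by RT-PCR with capillary electrophoresis detection.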

[19] = TOX21_p53_BLA_p2_viability: Viability Assessment in the Tox21 HCT-116 p53 Agonism Beta-lactamase Assay, Phase 2 (AID 2283591);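 also: compound exposure lasted 16 h at 37 °C; actives lower the ATP signal meaning cytotoxicity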
Summary of the method: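 HCT116 p53-bla cells, 4000/well, dosed after 5 h plating (217-fold dilution of DMSO stocks) and incubated 16 h at 37C. Viability taken as cellular ATP by CellTiter-Glo luminescence after 30 min RT; signal loss marks cytotoxicity.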

[20] = molecular target: Nuclear respiratory factor 1 (Homo sapiens) (UniProt Q16656); assay: ATG_NRF1_CIS: Attagene CIS-FACTORIAL HepG2 Assay for human Nuclear Respiratory Factor 1 (NRF1) Orphan Gene (AID 2282987; active = hit-call score of the fitted dose curve at least 0.9, where 1 is the maximum; inactive = score below 0.9); conditions: HepG2 NRF1 cis-element reporter, Attagene multiplex; actives raise or lower the signal
Summary of the method: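 Reporter mRNA induction or loss in HepG2 cells after 24 h dosing; cis-regulated reporter constructs report endogenous transcription-factor activity. Quantified by RT-PCR/capillary electrophoresis fluorescence, DMSO-referenced.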

Measured: AC50

Cellular tumor antigen p53 (Homo sapiens), sequence (P04637 whole entry, looked up): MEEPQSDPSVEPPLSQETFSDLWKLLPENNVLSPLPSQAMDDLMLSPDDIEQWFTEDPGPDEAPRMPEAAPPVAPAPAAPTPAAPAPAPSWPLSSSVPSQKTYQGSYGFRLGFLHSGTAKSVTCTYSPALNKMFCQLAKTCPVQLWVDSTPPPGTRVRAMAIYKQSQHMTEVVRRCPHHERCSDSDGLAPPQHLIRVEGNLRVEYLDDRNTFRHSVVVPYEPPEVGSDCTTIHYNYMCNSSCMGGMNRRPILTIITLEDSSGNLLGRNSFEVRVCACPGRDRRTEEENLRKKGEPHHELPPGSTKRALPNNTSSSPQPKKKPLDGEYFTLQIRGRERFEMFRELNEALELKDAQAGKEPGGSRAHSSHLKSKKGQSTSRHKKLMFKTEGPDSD
human Retinoid X Receptor beta (RXRb), RXRB (gene 6257), sequence (P28702 whole entry, looked up, the tested form may be a part): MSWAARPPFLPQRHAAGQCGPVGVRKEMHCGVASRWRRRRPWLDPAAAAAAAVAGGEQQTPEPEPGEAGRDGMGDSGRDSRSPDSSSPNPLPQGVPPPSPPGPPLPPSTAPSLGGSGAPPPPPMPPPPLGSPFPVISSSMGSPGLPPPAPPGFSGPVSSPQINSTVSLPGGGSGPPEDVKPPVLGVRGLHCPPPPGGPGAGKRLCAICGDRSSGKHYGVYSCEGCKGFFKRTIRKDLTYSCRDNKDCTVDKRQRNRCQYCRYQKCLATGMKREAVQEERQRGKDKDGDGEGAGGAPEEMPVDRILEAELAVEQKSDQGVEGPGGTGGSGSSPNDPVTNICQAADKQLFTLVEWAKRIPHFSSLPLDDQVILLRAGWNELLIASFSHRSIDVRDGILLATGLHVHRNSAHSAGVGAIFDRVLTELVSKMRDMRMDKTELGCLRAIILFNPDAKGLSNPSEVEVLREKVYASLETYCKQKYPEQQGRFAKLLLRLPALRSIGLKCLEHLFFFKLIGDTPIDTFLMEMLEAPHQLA
Transcriptional activator Myb (Homo sapiens), sequence (P10242 whole entry, looked up): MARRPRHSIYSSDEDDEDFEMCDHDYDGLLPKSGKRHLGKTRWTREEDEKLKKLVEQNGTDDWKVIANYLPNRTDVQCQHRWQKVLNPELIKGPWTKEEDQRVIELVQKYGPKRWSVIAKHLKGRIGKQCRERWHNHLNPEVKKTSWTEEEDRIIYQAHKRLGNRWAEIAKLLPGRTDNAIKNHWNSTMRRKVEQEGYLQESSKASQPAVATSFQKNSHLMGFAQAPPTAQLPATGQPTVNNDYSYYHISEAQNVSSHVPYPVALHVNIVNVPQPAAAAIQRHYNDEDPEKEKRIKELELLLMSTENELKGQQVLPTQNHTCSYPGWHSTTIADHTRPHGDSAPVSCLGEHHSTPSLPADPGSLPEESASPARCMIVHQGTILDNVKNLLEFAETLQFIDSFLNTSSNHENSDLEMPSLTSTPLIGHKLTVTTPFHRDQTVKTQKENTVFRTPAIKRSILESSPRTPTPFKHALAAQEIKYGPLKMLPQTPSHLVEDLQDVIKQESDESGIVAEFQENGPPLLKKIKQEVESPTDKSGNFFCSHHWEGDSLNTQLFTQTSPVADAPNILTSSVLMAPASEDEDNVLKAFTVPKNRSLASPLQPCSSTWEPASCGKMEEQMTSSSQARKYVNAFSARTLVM
Hepatocyte nuclear factor 4-alpha (Homo sapiens), sequence (P41235 whole entry, looked up, the tested form may be a part): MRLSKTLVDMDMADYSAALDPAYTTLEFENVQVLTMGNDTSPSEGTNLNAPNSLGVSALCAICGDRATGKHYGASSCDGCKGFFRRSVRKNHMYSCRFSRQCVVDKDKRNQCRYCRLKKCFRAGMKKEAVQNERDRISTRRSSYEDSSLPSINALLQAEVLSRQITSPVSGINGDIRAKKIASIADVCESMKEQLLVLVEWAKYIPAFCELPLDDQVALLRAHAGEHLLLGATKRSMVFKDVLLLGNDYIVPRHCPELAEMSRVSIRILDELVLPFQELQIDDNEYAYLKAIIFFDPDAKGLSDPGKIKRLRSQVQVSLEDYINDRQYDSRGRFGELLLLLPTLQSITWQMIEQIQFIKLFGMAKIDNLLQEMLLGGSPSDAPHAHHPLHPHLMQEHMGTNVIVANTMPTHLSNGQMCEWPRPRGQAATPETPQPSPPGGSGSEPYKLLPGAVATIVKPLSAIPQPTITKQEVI
X-box-binding protein 1 (Homo sapiens), sequence (P17861 whole entry, looked up): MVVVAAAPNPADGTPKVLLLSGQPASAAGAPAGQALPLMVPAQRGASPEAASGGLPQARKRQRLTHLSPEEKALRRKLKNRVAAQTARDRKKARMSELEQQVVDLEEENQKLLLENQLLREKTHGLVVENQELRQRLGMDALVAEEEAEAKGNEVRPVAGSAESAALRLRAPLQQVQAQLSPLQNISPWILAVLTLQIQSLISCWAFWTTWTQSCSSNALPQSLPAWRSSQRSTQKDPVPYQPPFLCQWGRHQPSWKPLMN
Retinoic acid receptor alpha (Homo sapiens), sequence (P10276 whole entry, looked up): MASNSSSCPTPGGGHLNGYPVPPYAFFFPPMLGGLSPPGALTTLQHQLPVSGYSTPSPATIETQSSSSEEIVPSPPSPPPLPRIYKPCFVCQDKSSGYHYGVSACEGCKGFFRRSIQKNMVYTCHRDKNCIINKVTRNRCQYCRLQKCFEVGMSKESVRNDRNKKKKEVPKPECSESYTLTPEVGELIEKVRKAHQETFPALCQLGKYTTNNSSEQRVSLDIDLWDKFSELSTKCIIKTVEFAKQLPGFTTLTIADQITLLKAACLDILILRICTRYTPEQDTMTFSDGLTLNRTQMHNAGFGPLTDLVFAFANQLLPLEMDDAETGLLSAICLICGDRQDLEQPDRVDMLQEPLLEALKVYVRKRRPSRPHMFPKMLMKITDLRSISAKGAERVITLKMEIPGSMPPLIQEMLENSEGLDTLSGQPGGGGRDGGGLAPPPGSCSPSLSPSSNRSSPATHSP
Nuclear respiratory factor 1 (Homo sapiens), sequence (Q16656 whole entry, looked up): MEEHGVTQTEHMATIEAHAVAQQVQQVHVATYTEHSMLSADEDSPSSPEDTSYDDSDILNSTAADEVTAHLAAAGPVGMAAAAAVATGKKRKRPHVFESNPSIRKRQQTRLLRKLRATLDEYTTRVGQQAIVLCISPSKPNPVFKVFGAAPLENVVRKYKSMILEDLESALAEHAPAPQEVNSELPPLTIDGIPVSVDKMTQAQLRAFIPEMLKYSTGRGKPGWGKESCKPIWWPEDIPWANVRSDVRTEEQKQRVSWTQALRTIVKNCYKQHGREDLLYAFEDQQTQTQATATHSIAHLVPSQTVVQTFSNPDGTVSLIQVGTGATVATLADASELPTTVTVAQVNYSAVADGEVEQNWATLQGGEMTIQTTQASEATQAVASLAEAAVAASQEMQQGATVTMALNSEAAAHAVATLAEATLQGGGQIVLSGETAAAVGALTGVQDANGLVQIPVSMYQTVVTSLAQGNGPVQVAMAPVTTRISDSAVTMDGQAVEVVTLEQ

COc1cccc(OC)c1C(=O)O
not listed: [15] | [16] | [17] | [18] | [19] | [20]
inactive: all other assays above

CCCCCCCCCCCCCCCCCC[N+](C)(C)C
inactive: [2] | [4]
active: [15] 42.5 µM | [3] 45.4 µM | [16] 16.5 µM | [17] 15.4 µM | [5] 37.3 µM | [6] 16.2 µM | [7] 6.05 µM | [18] 3.31 µM | [8] 6.14 µM | [19] 46.2 µM | [10] 73.2 µM | [11] 72.7 µM | [12] 75 µM | [13] 62.8 µM | [14] 75.3 µM

C=C1CC[C@H]2C[C@@H]1C2(C)C
inactive: [15] | [1] | [4] | [17] | [5] | [7] | [18]

Cc1ccccc1S(N)(=O)=O
not listed: [1] | [5] | [14] | [17] | [20]
inactive: all other assays above

NCc1ccccc1
not listed: [7] | [8] | [11] | [13] | [15] | [18]
inactive: all other assays above

CC1=CCCC(C)(C)C12CCC(C)O2 (centres undefined)
not listed: [2] | [3] | [4] | [15] | [18] | [19]
inactive: all other assays above

CCCCCCCCCCCCCC
not listed: [1] | [2] | [5] | [7] | [10] | [13] | [15] | [20]
inactive: all other assays above

CN(C)N=Nc1ccccc1
not listed: [2] | [3] | [4] | [7] | [10] | [12] | [15] | [19]
inactive: all other assays above

CCCC(=O)OC
inactive: [15] | [2] | [16] | [4] | [7] | [8] | [10] | [11] | [12]
